From PubChem BioAssay AID463173 (ICCB-Longwood Screening Facility, Harvard Medical School, 2010)
Among all 52,000 compounds or so, about 4,300 (8.3%) were called active. Shown is part of a subset that was picked to be rich in actives. A number with no mark means an inactive call. No stated cut-off is given here; in the data, active means survival mostly below about 52% (no sharp cut-off); inactive means mostly above about 56%.

These compounds were tested on DeltatarO mutant (assay: growth inhibition of S. aureus wild type versus tarO mutant, primary screen, teichoic acid synthesis inhibitors, RN4220, OD600 (AID 463173)). Conditions: OD600, 18 h, hits give low values, screened at 18.75 µg/mL (by protocol).

SMILES | survival
O=C(COCc1cc(-c2ccc3c(c2)OCO3)on1)Nc1cc(Cl)ccc1O | 60%
CC1=C(C(=O)Nc2ccccc2C)C(c2ccco2)n2ncnc2N1 (configuration not stated) | 101%
CCN(CC)CCCNC(=O)CSc1nc2nc(C)c(Cc3c(F)cccc3Cl)c(C)n2n1 | 146%
CCC1CCCCN1CCCNC(=O)CN1C(=O)c2cccnc2Oc2ccc(C)cc21 (configuration not stated) | 78%
Cc1cc(N2CCC(C(O)(c3ccccc3)c3ccccc3)CC2)nc(C)n1 | 108%
CCOC(=O)c1c(C)oc2ncnc(NCCCN3CCN(c4cc(C)ccc4C)CC3)c12 | 101%
O=C(/C=C/c1ccccc1)C1=C(O)C(=O)N(CCO)C1c1ccc2c(c1)OCO2 (configuration not stated) | 79%
CCOc1cc(C#N)c(NC(=O)Cn2nnc(-c3ccc(C)cc3)n2)cc1OCC | 42% (active)
COc1cccc(CNC(=O)C2CCN(c3ncnc4c3nc3n4CCCCC3)CC2)c1 | 86%
Cc1ccc2nc(NC(=O)c3cc(=O)c4cc(C)c(C)cc4o3)sc2c1 | 54%
CC(C)CCOc1ccccc1Cn1c(=O)sc2ccccc21 | 3% (active)
Cc1ccc(-c2nc3ncccc3o2)cc1NC(=O)c1ccc(-c2ccc(Cl)cc2)o1 | 35% (active)
Cc1ccc(NC(=O)N2CCN(c3ccc(Cl)c(Cl)c3)CC2)cc1 | 102%
Cc1ccc(C)c(N2CCN(C(=O)c3cccc(-n4c(C)nc5cccnc54)c3)CC2)c1 | 78%
Cc1ccc2nc(NC(=O)CSc3nccn3Cc3ccccc3)sc2c1 | 37% (active)
O=C(Cc1ccccc1)N(Cc1cccnc1)c1nc2ccc(F)cc2s1 | 86%
COc1cc(OC)cc(C(=O)Nc2ccc3oc(-c4cccc5c(Br)cccc45)nc3c2)c1 | 60%
COc1ccc2c(CNCc3ccc(Cl)cc3)c(C(=O)O)n(Cc3ccccc3C)c2c1 | 97%
Cc1nc(-c2ccc(S(=O)(=O)N3CCN(c4cccc(C(F)(F)F)c4)CC3)cc2)co1 | 67%
CCOc1ccc2nc(SCC(=O)N(C)C3CCCCC3)c(C#N)cc2c1 | 89%
CC(C)(C)NSc1nc2ccccc2s1 | 58% (active)
COc1ccc(Cn2ccn(Cc3cccc(OC)c3)c(=O)c2=O)cc1 | 46% (active)

SMILES | survival
COC(=O)C1=C(C)NC2=C(C(=O)c3ccccc32)C1c1cc2c(cc1Cl)OCO2 (configuration not stated) | 82%
Cc1[nH]c2ccccc2c1C1(O)C(=O)N(Cc2ccccc2)c2ccc(Br)cc21 (configuration not stated) | 3% (active)
Cc1cc(NS(=O)(=O)c2ccc(NC(=O)COc3ccc(Cl)cc3)cc2)nc(C)n1 | 54%
COc1cccc(NC(=O)CC2Nc3cc(C)c(C)cc3NC2=O)c1 (configuration not stated) | 89%
Fc1ccccc1N1CCN(c2ncnc3c2nc2n3CCCC2)CC1 | 84%
COc1cccc(CNC(=O)CN(c2ccc(C(C)C)cc2)S(=O)(=O)c2c(C)n[nH]c2C)c1 | 56%
Cc1ccc(S(=O)(=O)c2nc(-c3cccs3)oc2SC(C)c2ccccc2)cc1 (configuration not stated) | 55%
O=C(CCc1ccccc1)NCc1ccco1 | 88%
CC(=O)Nc1ccc(NC(=O)CN(C)S(=O)(=O)c2ccc3c(c2)CCCC(=O)N3)cc1 | 84%
Cc1ccc2oc(=O)c3cnn(CC(=O)N4CCN(c5cccc(C(F)(F)F)c5)CC4)c3c2c1 | 87%
COc1ccccc1NC(=O)c1c(NC(=O)c2cccs2)sc2c1CCC(C(C)(C)C)C2 (configuration not stated) | 139%
CCOC(=O)C(Cc1ccccc1)NC(=O)Cn1nnc(-c2ccc(C)cc2)n1 (configuration not stated) | 59%
O=C(Nc1ccc2nc(SCC(=O)N3CCOCC3)sc2c1)c1ccc(Br)cc1 | 83%
N#Cc1cc2c(cc1C#N)Oc1ccccc1O2 | 103%
COc1cc(NC(=O)Cn2c(=O)n(C(C)C)c(=O)c3oc4ccccc4c32)cc(OC)c1 | 47% (active)
COC(=O)C(NC(=O)CC(C)C)(Nc1nc2c(s1)CCCC2)C(F)(F)F (configuration not stated) | 120%
CS(=O)(=O)N(CC(=O)O)c1ccc(Cl)cc1 | 105%
CCN(c1cccc(C)c1)S(=O)(=O)c1nnc(NC(=O)c2ccccc2Cl)s1 | 17% (active)
Fc1ccccc1OCc1nc(-c2ccc(-n3cccc3)cc2)no1 | 75%
COc1ccccc1Cc1nc2ccccc2[nH]c1=O | 54%
Cc1ccc2nc(NC(=O)CSc3cc(C)[nH]c(=O)n3)sc2c1 | 79%
O=C(Cn1c(=O)nc(-c2ccccc2)c2ccccc21)Nc1ccc(Cl)c(C(F)(F)F)c1 | 90%

SMILES | survival
Cn1cc(S(=O)(=O)N2CCCCCC2)cc1C(=O)Nc1ccc(Cl)c(C(F)(F)F)c1 | 67%
O=C(COc1ccccc1Cl)Nc1ccccc1OCc1cc(=O)n2ccccc2n1 | 92%
O=C(CSc1ncc2c(n1)-c1ccccc1N(Cc1ccccc1)S2(=O)=O)Nc1ccccc1 | -5% (active)
O=C(Nc1cccc(OCc2cc(=O)n3ccccc3n2)c1)Nc1cccc(C(F)(F)F)c1 | -4% (active)
Cc1cccc(-c2nc3c(cnn3-c3ccccc3)c(=O)n2-c2ccc(Cl)cc2)c1 | 56%
Cc1cc(NC(=O)Cc2ccccc2)cc(-c2nc3ccccc3o2)c1O | 79%
COc1ccc2oc(=O)c(C(=O)NCCc3c(C)[nH]c4c(Cl)cccc34)cc2c1 | 62%
N#C/C(=C/c1ccc(-c2cc(C(=O)O)ccc2Cl)o1)C(=O)NCCc1c[nH]c2ccccc12 | 12% (active)
CCOc1ccc(NC(=O)CSc2oc(-c3ccco3)nc2S(=O)(=O)c2ccccc2)cc1 | 101%
COC(=O)c1cc2oc3ccccc3c2n1Cc1ccc(Cl)cc1 | 76%
Cc1ccc(OCCCCn2cnc3ccccc32)cc1 | 11% (active)
CC1C(=O)NN=C1C(=O)N/N=C\c1cccnc1 (configuration not stated) | 87%
CCCOc1ccc(NC(=O)CC2C(=O)N(c3ccc(F)cc3)C(=O)N2CC(C)C)cc1 (configuration not stated) | 64%
Cc1c(NC(=O)Nc2ccccc2C(F)(F)F)c(=O)n(-c2ccccc2)n1C | 92%
CCCOc1cccc(C(=O)N(Cc2cc(OC)c(OC)c(OC)c2)C2CCS(=O)(=O)C2)c1 (configuration not stated) | 43% (active)
CCOC(=O)C1CCCN(C(=O)c2ccc3c(c2)N(Cc2ccc(Cl)cc2)C(=O)c2ccccc2S3=O)C1 (configuration not stated) | 60%
O=C(CSc1nc(-c2ccccc2)nc2c1CCCC2)c1ccc(F)cc1 | 83%
CCc1ccccc1NC(=O)Cn1cc(C(=O)c2ccc(Cl)cc2)c(=O)c2ccc(C)nc21 | 78%
COc1cc(CN(C(=O)c2ccc(C)cc2)c2ccccn2)cc(OC)c1OC | 78%
CCOC(=O)c1cc2c(=O)n3ccccc3nc2n(Cc2ccco2)c1=NC(=O)c1ccccc1OC | 28% (active)
COc1ccc(-c2nc(-c3ccccc3)c(-c3ccccc3)[nH]2)cc1Br | 59%
COc1ccc(C(=O)Nc2ccc(-c3nc4ncccc4o3)cc2C)cc1Br | 37% (active)

SMILES | survival
CCC(C)NC(=O)c1cccc(NC(=O)c2nsc3ccccc23)c1 (configuration not stated) | 74%
Cc1ccc(-n2c3c(cc(C(=O)Nc4ccccc4C(N)=O)c2=O)C(=O)CC(C)(C)C3)cc1 | 49%
CC(C)C(=O)c1cn(CC(=O)NCc2cccs2)c2ccccc12 | 88%
Cc1ccccc1-c1nc2cc(NC(=O)COc3ccc(F)cc3)ccc2o1 | 56%
Cc1noc(-c2ccc(NCc3ccccc3)c([N+](=O)[O-])c2)n1 | 66%
CC(C)c1ccc(CNC(=O)c2ccc(N3CCCC3)c(NC(=O)NCc3ccccc3)c2)cc1 | 73%
CC(NC1=NCCN1)C(=O)O (configuration not stated) | 97%
Cc1ccc(-n2nc(C(=O)N3CCN(c4ccccc4F)CC3)c3c4ccccc4n(C)c3c2=O)cc1 | 88%
Cc1ccc(NC(=O)CSc2nc(C3CCCC3)nc3c2c(=O)n(C)c(=O)n3C)c(C)c1 | 73%
CCOC(=O)c1ccc(NC(=O)c2ccc3c(c2)c(C)c(C)n3Cc2ccc(F)cc2)cc1 | 91%
O=C(c1ccccc1)c1ccc2nc(Nc3cc(Cl)ccc3O)c3nncn3c2c1 | 118%
COc1ccc2oc(=O)c(-c3nc(-c4cccs4)no3)cc2c1 | 73%
CCCCOC(=O)/C(C#N)=C/c1ccc(-c2ccc(Br)cc2)o1 | 68%
CC(=O)Nc1ccc(NC(=O)CSc2nc3ccccc3nc2N2CCOCC2)cc1 | 83%
Cc1ccc(C)c(CN2CCCN(Cc3ccccc3C)S2(=O)=O)c1 | 87%
Cc1cc(N2CCC(C)CC2)nc2ccc(NC(=O)Cc3ccccc3Br)cc12 | 46% (active)
COc1ccc(C2C=C(c3ccc(Br)cc3)Nc3nnnn32)c(OC)c1 (configuration not stated) | 84%
Cc1ccc(CSc2oc(-c3ccco3)nc2S(=O)(=O)c2ccc(Cl)cc2)cc1 | 63%
Cc1ccc(C(=O)Nc2ccc(NC(=O)c3cccs3)cc2)cc1C | 66%
C#CCN1CCc2cc(OC)c(OC)cc2C1C (configuration not stated) | 101%
Cc1ccc(NC(=O)c2cc3c(-c4ccccc4)nn(-c4ccccc4)c3s2)cc1 | 50%
